Inconclusive results are not listed. A call without a number means that no potency is given here. The source made the active and inactive calls. The call rests on the fitted dose curve.

These results are taken from PubChem BioAssay (NCATS).

The experiment can be described thus: Primary qHTS for inhibitors of SARS-S pseudo-typed particle cell entry (AID 1479145). Further: nearly all actives have a fitted effect of over 45% in size. Conditions: SARS-S pseudotyped particle cell entry, luciferase reporter; series mostly up to 57.1 µM. For orientation: qHTS replaces the single test concentration by a dilution series.
For `CC(C)=CC1C(C(=O)OCc2cccc(Oc3ccccc3)c2)C1(C)C` (stereo unspecified), the Potency entry was “inactive”.

Turning to `C[C@H]1O[C@@H](O[C@H]2[C@@H](O)C[C@H](O[C@H]3[C@@H](O)C[C@H](O[C@H]4CC[C@@]5(C)[C@H](CC[C@@H]6[C@@H]5CC[C@]5(C)[C@@H](C7=CC(=O)OC7)CC[C@]65O)C4)O[C@@H]3C)O[C@@H]2C)C[C@H](O)[C@@H]1O`, the Potency entry is “inactive”.

For `CN(C)[C@@H]1C(=O)C(C(N)=O)=C(O)[C@@]2(O)C(=O)C3=C(O)c4c(O)cccc4[C@@](C)(O)[C@H]3C[C@@H]12`, the Potency entry was “inactive”.

Regarding `OCCOc1ccccc1`, the Potency result is “inactive”.

In the case of `O=[N+]([O-])c1cc([As](=O)(O)O)ccc1O`, the Potency entry was “inactive”.

Turning to `CCC(C(N)=O)N1CCCC1=O` (stereo unspecified), the Potency entry was “inactive”.
